# From PubChem BioAssay (EPA / NIEHS)
# Some compounds were tested as several samples or in several runs, with calls that do not always agree. Active and inactive are the calls of the source. The calls were made as follows: active = hit-call score of the fitted dose curve at least 0.9, where 1 is the maximum; inactive = score below 0.9.
# Columns and labels:
# [1] = CEETOX_H295R_OHPREG: CeeTox H295R High-throughput Steroidogenesis Assay for OH-Pregnenolone (OHPREG) (AID 2283434); settings: actives raise or lower the signal
# Procedure, shortened: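 Human adrenal H295R cells were prestimulated 48 h with 10 uM forskolin, then exposed 48 h to chemical in 0.1% DMSO. Medium 17alpha-hydroxypregnenolone was quantified by HPLC-MS/MS after MTBE extraction; bidirectional fitting versus DMSO baseline.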
# [2] = CEETOX_H295R_ANDR: CeeTox H295R High-throughput Steroidogenesis Assay for Androstenedione (ANDR) (AID 2283436); settings: actives raise or lower the signal
# Procedure, shortened: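 H295R human adrenal cells (passages ≤10) were exposed to test chemicals for 48 h; androstenedione in medium was MTBE-extracted and quantified by HPLC-MS/MS against a 7-point standard curve. Bidirectional fitting used DMSO as baseline.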
# [3] = CEETOX_H295R_CORTIC: CeeTox H295R High-throughput Steroidogenesis Assay for Corticosterone (CORTIC) (AID 2283437); settings: actives raise or lower the signal;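 also: corticosterone secreted into medium quantified by mass spectrometry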
# Procedure, shortened: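 H295R cells were prestimulated 48 h with 10 uM forskolin, then exposed 48 h to test chemical in 0.1% DMSO. Medium corticosterone was MTBE-extracted and quantified by HPLC-MS/MS; bidirectional fit versus DMSO baseline.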
# [4] = CEETOX_H295R_CORTISOL: CeeTox H295R High-throughput Steroidogenesis Assay for Cortisol (AID 2283438); settings: actives raise or lower the signal;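 also: cortisol secreted into medium quantified by LC-MS/MS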
# Procedure, shortened: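 H295R human adrenal cells were prestimulated 48 h with 10 uM forskolin, then exposed 48 h to test chemical (0.1% DMSO final). Medium cortisol was quantified by HPLC-MS/MS after MTBE extraction; bidirectional fitting relative to DMSO baseline.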
# [5] = CEETOX_H295R_DOC: CeeTox H295R High-throughput Steroidogenesis Assay for DOC (AID 2283439); settings: actives raise or lower the signal
# Procedure, shortened: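 H295R adrenal cells prestimulated 48 h with 10 uM forskolin, then exposed 48 h to test chemical (0.1% DMSO final). Medium 11-deoxycorticosterone extracted with MTBE, quantified by HPLC-MS/MS; bidirectional fit versus DMSO baseline; MTT viability in same wells.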
# [6] = CEETOX_H295R_PROG: CeeTox H295R High-throughput Steroidogenesis Assay for Progesterone (PROG) (AID 2283442); settings: actives raise or lower the signal;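 as to AC50: human H295R adrenal cells primed with 10 µM forskolin before dosing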
# Procedure, shortened: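 Progesterone read-out: HPLC-MS/MS on MTBE extracts of conditioned medium after 48 h chemical exposure of forskolin-primed (10 uM, 48 h) H295R cells. Gain or loss of signal was fitted relative to DMSO baseline.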
# [7] = CEETOX_H295R_ESTRADIOL: CeeTox H295R High-throughput Steroidogenesis Assay for Estradiol (AID 2283440); settings: actives raise or lower the signal;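 also: estradiol secreted into medium quantified by LC-MS/MS after dansyl derivatisation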
# Procedure, shortened: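 H295R, 48 h forskolin (10 uM) prestim → 48 h compound, 0.1% DMSO final. Estradiol in medium: MTBE extraction, dansyl chloride derivatization, LC-MS/MS. Fit bidirectional vs DMSO baseline; MTT viability in same wells.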
# [8] = CEETOX_H295R_ESTRONE: CeeTox H295R High-throughput Steroidogenesis Assay for Estrone (AID 2283441); settings: actives raise or lower the signal;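 also: estrone secreted into medium measured by LC-MS/MS after dansyl derivatization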
# Procedure, shortened: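 H295R cells; 48 h forskolin (10 uM) prestimulation; 48 h compound exposure, 0.1% DMSO final. Medium estrone: MTBE extraction, dansyl derivatization, HPLC-MS/MS. Bidirectional fit vs DMSO.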
# [9] = read-out: Tumor necrosis factor receptor superfamily member 6 (Homo sapiens) (UniProt P25445); assay: LTEA_HepaRG_FAS: Life Technologies and Expression Analysis (LTEA) Assay for Fas cell surface death receptor (FAS) using HepaRG (AID 2283447); settings: mRNA level, 48 h; actives raise or lower the signal
# Experimental: LTEA_HepaRG is a cell based, multiplexed-readout assay that uses HepaRG, a human liver cell line, with measurements taken at 48 hours after chemical dosing on a 96-well plate.LTEA_HepaRG_FAS is one of 102 assay component(s) measured in the LTEA HepaRG cell culture assay. It is a marker of Cell proliferation, survival, death.Data from the assay component LTEA_HepaRG_FAS was analyzed into 1 endpoint. This assay endpoint, LTEA_HepaRG_FAS, was analyzed with bidirectional fitting relative to DMSO as the negative control and baseline of activity. Using a type of inducible reporter, measures of mRNA induction for gain or loss-of-signal activity can be used to understand regulation of transcription factor activity. To generalize the intended target to other relatable targets, this assay endpoint is annotated to the cytokine receptor intended target family, where the subfamily is TNF receptor.
# A total of 1060 chemcials from the ToxCast library were tested in eight-point concentration-response experiments. Cell culture and cytotoxicity assays were conducted at Thermo Fisher Scientific's Custom Services facility (Madison, WI). A single lot of human HepaRG cells (Thermo Fisher Scientific, Frederick, MD) was used for the cell culture experiments. 96-well format collagen type I coated plates of human HepaRG cells were prepared using established methods. Briefly, cryopreserved HepaRG cells were thawed, plated at a density of approximately 100,000 cells/well in HepaRG Thaw, Plate, and General Purpose media (HPRG770, Thermo Fisher Scientific), and incubated for 48 hours. 0.5% DMSO was selected as vehicle control to balance the requisite need of DMSO in HepaRG cultures to maintain differentiation (for example, baseline metabolism, proportions of hepatocytes vs. cholangiocytes), while enabling further hepatic receptor pathway activation (for example, PXR and CAR) in response to chemical exposure. 48 hours after plating, the culture medium was replaced with HepaRG Serum-Free Incudtion Media. Cells were exposed to each test chemical in duplicate and maintained in CO2 incubators for another 48 hours. Chemical plates were thawed to room temperature and 200x concentrations of treatment groups were prepared. 8-point conentration-reponse curves were made with the highest exposure at 100 uM, followed by half-log dilutions, all in 0.5% DMSO. Each test plate contained variouse controls, induction positive controls (1mM phenobarbital), cytotoxicity positive controls ([…] aflatoxin B1), vehicle controls (0.5% DMSO), and total lysis controls (0.5% DMSO). Cell morphology images were taken using an Essen IncuCyte FLR automated microscope, with six 96-well plates imaged in about 24 minutes. Images were captured and exported and JPEG files. Spent culture media was transfered to black-well plates for the LDH assay, and remaining media was sorted at -80 C for later use. Cells were treated with RLT buffer and frozen until shipped for gene expression analysis. Total RNA was isolated from the cell suspension in 75 uL of Buffer RLT (Qiagen, Germantown, MD 20874) by Quintiles/Expression Analysis (Durham, NC) using a custom isolation procedure. Total RNA from each plate well was transferred to a preamplification plate. Fluidigm's 96.96 Dynamic ArrayTM (Fluidigm, Amsterdam, the Netherlands) technology was used for gene expression analyses by quantitative reverse transcription polymerase chain reaction (qRT-PCR, performed by Quintiles/Expression Analysis, Durham, NC)89. Standard TaqManTM Assays (Applied Biosystems/ThermoFisher Scientific, Foster City, CA) were used to assess the expression of 93 genes selected based on their selectivity and sensitivity to important hepatic receptors known to be modulated by environmental chemicals; importance in human hepatocyte functionality; and hepatotoxicity. […]
# [10] = read-out: Fatty acid synthase (Homo sapiens) (UniProt P49327); assay: LTEA_HepaRG_FASN: Life Technologies and Expression Analysis (LTEA) Assay for Fatty Acid Synthase (FASN) using HepaRG (AID 2283448); settings: mRNA level, 48 h; actives raise or lower the signal
# Procedure, shortened: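 Differentiated human HepaRG cells were exposed for 48 h in serum-free induction medium to eight half-log concentrations up to 100 uM in 0.5% DMSO, in duplicate. FASN mRNA was quantified by TaqMan qRT-PCR, normalized to ACTB/GAPDH/POLR2A, and fitted bidirectionally against DMSO.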
# Fatty acid synthase (Homo sapiens), sequence (P49327 whole entry, looked up): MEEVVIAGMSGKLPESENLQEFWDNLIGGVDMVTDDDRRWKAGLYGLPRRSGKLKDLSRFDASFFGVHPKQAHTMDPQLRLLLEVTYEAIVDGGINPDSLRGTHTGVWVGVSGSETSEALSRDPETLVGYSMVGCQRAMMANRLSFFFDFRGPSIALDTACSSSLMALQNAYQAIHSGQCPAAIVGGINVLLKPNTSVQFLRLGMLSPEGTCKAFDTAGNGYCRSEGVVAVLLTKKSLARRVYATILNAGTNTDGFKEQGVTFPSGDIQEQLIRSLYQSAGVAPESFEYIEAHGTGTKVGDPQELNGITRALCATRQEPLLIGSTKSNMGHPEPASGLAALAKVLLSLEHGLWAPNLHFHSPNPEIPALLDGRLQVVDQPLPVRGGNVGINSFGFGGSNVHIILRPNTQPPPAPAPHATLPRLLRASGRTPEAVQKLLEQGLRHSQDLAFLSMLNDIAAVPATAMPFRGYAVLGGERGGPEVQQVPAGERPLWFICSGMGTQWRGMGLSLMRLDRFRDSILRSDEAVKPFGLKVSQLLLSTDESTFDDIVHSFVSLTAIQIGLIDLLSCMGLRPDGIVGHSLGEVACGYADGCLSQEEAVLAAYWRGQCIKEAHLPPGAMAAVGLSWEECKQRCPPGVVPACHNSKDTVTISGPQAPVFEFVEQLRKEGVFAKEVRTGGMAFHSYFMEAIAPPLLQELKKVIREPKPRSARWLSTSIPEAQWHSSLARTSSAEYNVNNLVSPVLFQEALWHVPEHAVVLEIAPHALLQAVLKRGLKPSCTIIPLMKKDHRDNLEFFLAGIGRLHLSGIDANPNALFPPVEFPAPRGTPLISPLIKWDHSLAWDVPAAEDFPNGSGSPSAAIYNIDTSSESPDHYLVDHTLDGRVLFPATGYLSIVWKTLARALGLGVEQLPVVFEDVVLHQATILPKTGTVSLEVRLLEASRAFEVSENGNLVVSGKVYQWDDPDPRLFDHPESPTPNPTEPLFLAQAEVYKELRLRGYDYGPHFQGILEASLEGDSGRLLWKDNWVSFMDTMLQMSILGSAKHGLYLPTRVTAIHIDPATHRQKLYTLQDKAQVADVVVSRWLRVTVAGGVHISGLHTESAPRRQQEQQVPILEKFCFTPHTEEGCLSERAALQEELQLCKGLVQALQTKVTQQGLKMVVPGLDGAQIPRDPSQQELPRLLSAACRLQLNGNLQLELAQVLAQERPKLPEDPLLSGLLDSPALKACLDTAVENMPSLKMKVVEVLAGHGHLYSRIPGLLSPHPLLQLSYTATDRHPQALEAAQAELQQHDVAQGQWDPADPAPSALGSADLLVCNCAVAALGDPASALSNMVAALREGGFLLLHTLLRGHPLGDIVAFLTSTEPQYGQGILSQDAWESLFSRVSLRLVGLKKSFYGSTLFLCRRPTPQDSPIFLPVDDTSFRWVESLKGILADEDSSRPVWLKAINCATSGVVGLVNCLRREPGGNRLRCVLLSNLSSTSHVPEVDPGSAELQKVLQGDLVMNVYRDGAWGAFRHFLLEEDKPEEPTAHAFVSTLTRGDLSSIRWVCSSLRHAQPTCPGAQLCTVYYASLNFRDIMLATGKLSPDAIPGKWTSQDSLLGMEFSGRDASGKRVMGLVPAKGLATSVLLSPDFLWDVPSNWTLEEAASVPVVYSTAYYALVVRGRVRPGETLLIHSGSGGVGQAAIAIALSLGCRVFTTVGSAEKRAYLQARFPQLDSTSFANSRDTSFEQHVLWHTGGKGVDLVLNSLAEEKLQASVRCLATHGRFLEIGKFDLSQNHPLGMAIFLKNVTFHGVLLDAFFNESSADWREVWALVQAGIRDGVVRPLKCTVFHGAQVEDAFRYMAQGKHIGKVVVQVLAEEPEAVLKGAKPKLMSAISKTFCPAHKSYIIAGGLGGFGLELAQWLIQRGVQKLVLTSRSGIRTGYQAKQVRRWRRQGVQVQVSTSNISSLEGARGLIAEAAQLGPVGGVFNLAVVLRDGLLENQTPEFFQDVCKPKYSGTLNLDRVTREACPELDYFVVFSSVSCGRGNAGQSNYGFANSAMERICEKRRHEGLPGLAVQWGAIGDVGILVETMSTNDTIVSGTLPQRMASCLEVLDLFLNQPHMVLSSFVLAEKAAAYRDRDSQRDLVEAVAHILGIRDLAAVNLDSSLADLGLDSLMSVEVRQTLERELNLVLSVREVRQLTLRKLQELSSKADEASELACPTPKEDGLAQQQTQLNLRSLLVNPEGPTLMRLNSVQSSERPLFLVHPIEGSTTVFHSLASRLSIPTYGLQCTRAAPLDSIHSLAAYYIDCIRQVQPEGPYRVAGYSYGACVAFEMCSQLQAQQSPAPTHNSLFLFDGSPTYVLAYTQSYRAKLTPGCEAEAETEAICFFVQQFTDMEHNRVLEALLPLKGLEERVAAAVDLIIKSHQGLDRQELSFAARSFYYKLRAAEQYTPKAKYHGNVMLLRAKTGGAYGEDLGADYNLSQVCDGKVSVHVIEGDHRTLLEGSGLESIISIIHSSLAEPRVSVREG
structure (smiles),measurement,setting,value
CC(C)(C)c1cccc(O)c1,outcome,[1],inactive
same,outcome,[2],inactive
same,outcome,[3],inactive
same,outcome,[4],inactive
same,outcome,[5],inactive
same,outcome,[6],inactive
O=C(OCc1ccccc1)c1ccccc1O,outcome,[1],inactive
same,outcome,[3],inactive
same,outcome,[4],inactive
same,outcome,[5],inactive
same,outcome,[7],inactive
same,outcome,[8],inactive
same,AC50,[6],50 µM (active)
CC(=O)c1ccc2ccccc2c1,outcome,[1],inactive
same,outcome,[3],inactive
same,outcome,[4],inactive
same,outcome,[5],inactive
same,outcome,[7],inactive
same,outcome,[8],inactive
same,outcome,[6],inactive
c1ccc(OCCOc2ccccc2)cc1,outcome,[1],inactive
same,outcome,[3],inactive
same,outcome,[4],inactive
same,outcome,[5],inactive
same,outcome,[7],inactive
same,outcome,[8],inactive
same,AC50,[6],14.3 µM (active)
C=C(C)C(N)=O,outcome,[9],inactive
same,outcome,[10],inactive
C#C[C@]1(O)CC[C@H]2[C@@H]3CCc4cc(O)ccc4[C@H]3CC[C@@]21C,AC50,[1],0.369 µM (active)
same,AC50,[3],0.142 µM (active)
same,outcome,[4],inactive
same,outcome,[5],inactive
same,AC50,[6],0.372 µM (active)
same,outcome,[9],inactive
same,outcome,[10],inactive
COc1ccc2[nH]cc(CCNC(C)=O)c2c1,outcome,[1],inactive
same,AC50,[3],10.5 µM (active)
same,outcome,[4],inactive
same,outcome,[5],inactive
same,outcome,[7],inactive
same,outcome,[8],inactive
same,AC50,[6],20 µM (active)
CC(=N[Si](C)(C)C)O[Si](C)(C)C,outcome,[1],inactive
same,outcome,[2],inactive
same,outcome,[3],inactive
same,outcome,[4],inactive
same,outcome,[5],inactive
same,outcome,[6],inactive
OCCCO,outcome,[1],inactive
same,outcome,[2],inactive
same,outcome,[3],inactive
same,outcome,[4],inactive
same,outcome,[5],inactive
same,outcome,[7],inactive
same,outcome,[8],inactive
same,outcome,[6],inactive
CCCc1ccc(O)cc1,outcome,[1],inactive
same,AC50,[3],36.4 µM (active)
same,outcome,[4],inactive
same,outcome,[5],inactive
same,outcome,[7],inactive
same,outcome,[8],inactive
same,outcome,[6],inactive
C[C@]12CC[C@@H]3c4ccc(O)cc4CC[C@H]3[C@@H]1CC[C@@H]2O,AC50,[1],1.57 µM (active)
same,AC50,[3],0.479 µM (active)
same,AC50,[4],2.63 µM (active)
same,AC50,[5],3.8 µM (active)
same,AC50,[6],5 µM (active)
same,outcome,[9],inactive
same,outcome,[10],inactive
OCC=Cc1ccccc1,outcome,[1],inactive
same,outcome,[7],inactive
same,outcome,[8],inactive
same,outcome,[6],inactive
COC(=O)c1ccc(C(=O)OC)cc1,outcome,[9],inactive
same,outcome,[10],inactive
c1coc(CNc2ncnc3nc[nH]c23)c1,outcome,[1],inactive
same,outcome,[3],inactive
same,outcome,[5],inactive
same,outcome,[6],inactive
CC(=O)C1=C(C)[C@@H]2C[C@@]3(C1)[C@H](C)CC[C@H]3C2(C)C,outcome,[1],inactive
same,outcome,[7],inactive
same,outcome,[8],inactive
same,outcome,[6],inactive
O=C(c1ccc(OCCN2CCCCC2)cc1)c1c(-c2ccc(O)cc2)sc2cc(O)ccc12,AC50,[1],0.35 µM (active)
same,outcome,[3],inactive
same,outcome,[4],inactive
same,outcome,[5],inactive
same,outcome,[6],inactive
same,outcome,[9],inactive
same,outcome,[10],inactive
CCCCOCCOCCO,outcome,[9],inactive
same,outcome,[10],inactive
CC=CC(=O)C1=C(C)C=CCC1(C)C,outcome,[1],inactive
same,outcome,[2],inactive
same,outcome,[3],inactive
same,outcome,[4],inactive
same,outcome,[5],inactive
same,outcome,[6],inactive
CCCCCCCCCCCCN1CCOCC1,AC50,[1],0.645 µM (active)
same,outcome,[3],inactive
same,outcome,[4],inactive
same,AC50,[5],0.549 µM (active)
same,outcome,[7],inactive
same,outcome,[8],inactive
same,AC50,[6],0.304 µM (active)
O=c1cc(-c2ccc(O)cc2)oc2cc(O)cc(O)c12,outcome,[3],inactive
same,outcome,[4],inactive
same,AC50,[5],7.72 µM (active)
CC/C(=C(\c1ccccc1)c1ccc(OCCN(C)C)cc1)c1ccccc1,AC50,[1],0.311 µM (active)
same,outcome,[1],inactive
same,outcome,[3],inactive
same,outcome,[4],inactive
same,AC50,[5],0.222 µM (active)
same,outcome,[5],inactive
same,AC50,[6],0.141 µM (active)
same,outcome,[6],inactive
same,AC50,[9],71.4 µM (active)
same,outcome,[9],inactive
same,outcome,[10],inactive
CCCCCC(=O)O[C@]1(C(C)=O)CC[C@H]2[C@@H]3CCC4=CC(=O)CC[C@]4(C)[C@H]3CC[C@@]21C,AC50,[1],11.4 µM (active)
same,outcome,[3],inactive
same,AC50,[4],6.66 µM (active)
same,outcome,[5],inactive
same,AC50,[7],13.4 µM (active)
same,AC50,[8],13.2 µM (active)
same,AC50,[6],4.56 µM (active)
